# Inconclusive results are not listed. Values without a mark were called inactive. The source made the active and inactive calls. Calls come from the whole dose curve; as a rule, active = well fitted inhibition curve with a large enough effect; inconclusive = small, poorly fitted or top-dose-only effect; inactive = no such curve, though single readings can be large or run the other way.
# Test: Acumen qHTS Assay for Inhibitors of the mTORC1 Signaling Pathway in WT MEF Cells: Hit Validation; note: nearly all actives have a fitted effect of over 60% in size;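 for activity change, negative = inhibition: percent of cells above a cutoff set by 7.5 nM rapamycin treated wells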
# Conditions: Acumen imaging; series mostly up to 37.3 µM; activity change, negative = inhibition: at the top concentration
# From the text: The mammalian target of rapamycin (mTOR) is an intracellular serine/threonine kinase Aberrant regulation of mTOR signaling plays a causative role in a number of human diseases, including cancer, benign tumors such as lymphangioleiomyomatosis (LAM) and Tuberous Sclerosis Complex (TSC), and metabolic diseases such as diabetes and obesity. This project aims to identify inhibitors of ribosomal protein S6 (rpS6) phosphorylation. The phosphorylation of rpS6 is a key event downstream of mTOR activation. The assay uses a phospho-specific antibody of phospho-rpS6 to detect inhibitors of mTOR activation. Mutations in the Tsc1 and Tsc2 genes are the underlying genetic lesions responsible for TSC, causing constitutive activation of the mTORC1 pathway and leading to profound effects on cell metabolism. Aberrant metabolism in cancer has recently received significant attention as a target to develop therapeutic agents in the treatment of cancer.1 As Tsc2-/- cells have lost the ability to respond to energy and growth factor deprivation, these cells are unable to properly down regulate cellular biosynthetic processes in response to metabolic stress, and are thus extremely sensitive to glucose deprivation-induced death.2 A central goal of this project is to explore the unique cell survival and metabolic properties of cells with Tsc1 or Tsc2 by screening for compounds that selectively target the Tsc2-/- MEFs by screening both Tsc2-/- and WT MEF cell lines. We hope to better understand these aspects of TSC physiology in order to exploit them for therapeutic benefit.
# NIH Molecular Libraries Probe Production Centers Network [MLPCN]
# NIH Chemical Genomics Center [NCGC]
# Assay Submitter (PI): Blenis, John; Harvard University
# For quantitative high throughput analysis of mTORC1 signaling, we developed a cell-based assay for immuno-fluorescence based detection of rpS6 phosphorylation on the Acumen Explorer that will be used a platform for the primary small molecule screen. Mouse embryonic fibroblasts (MEFs) are cultured in 1536-well plates using DMEM + 10% FBS. Twenty-four hrs after plating, test compounds (solubilized in DMSO) are delivered and incubated with the cells for 24 hrs at 37 degree Celsius. Following the incubation, media with compound is aspirated and the cells are fixed in 4% paraformaldehyde (PFA) containing PBS + 0.2% TX-100. Next, PFA is aspirated, cells are washed two times with PBS plus 0.2% TX-100 and the cells are blocked for 1 hr at room temperature (blocking buffer: LiCOR Blocking Buffer plus 0.2% TX-100). This is followed by aspiration and staining with Alexa-488 conjugated-phospho-rpS6 Ser235/236 antibody for 2 hours at room temperature (Cell Signaling Technology # 4803, 1:50 dilution in blocking buffer). Cells are washed two times with PBS plus 0.2% TX-100, and stained with 10 uM propidium iodide (PI) for 20-25 minutes for cell number measurement (1:500 dilution of Hoescht staining is also added for IN Cell imaging). The plates are scanned on the Acumen Explorer laser scanning instrument (TTP Labtech) using the 488nm laser for simultaneous excitation of the Alexa-488 and PI. […] Fluorescence emission from the PI stain is selected using a 575-640 nm band pass filter. The normalized phospho-S6 staining is calculated as the ratio of the integrated Alexa 488 intensity divided by the integrated PI intensity for the single concentration rapamycin control (7.5 nM) and DMSO columns. […] Inhibition of the pathway is defined based on the normalized phospho-S6 intensity in rapamycin treated cells. Active cells are defined as those with a normalized phospho-S6 staining above this threshold, and each treatment is reported as the % positive cells in the well, where thresholds are defined by selecting wells with the highest and lowest signal and differentiating between the % non-active and % active populations. In addition to the pathway specific phospho-S6 endpoint, the number of PI stained cells from the Acumen is recorded as a measure of cell viability. […]
# Potency is the fitted concentration of half-maximal effect.
Structure (SMILES),Potency,"activity change, negative = inhibition"
CCOc1ccc(S(=O)(=O)N(C(=O)c2ccncc2)c2ccc3oc(C)c(C(=O)OC)c3c2)cc1,14700 nM (active),–
CS(=O)(=O)CCNCc1ccc(-c2ccc3ncnc(Nc4ccc(OCc5cccc(F)c5)c(Cl)c4)c3c2)o1,–,1.69%
CCc1nnc(NC(=O)c2nc(S(=O)(=O)Cc3cccc(C)c3)ncc2Cl)s1,5210 nM (active),–
O=C(CCn1cnc2onc(-c3ccc(F)cc3)c2c1=O)Nc1ccc(F)c(Cl)c1,–,-9.16%
COc1ccc(Cn2c(C(=O)O)c(CNCc3ccc(SC)cc3)c3ccc(OC)cc32)cc1,–,-3.13%
CCN1C(=O)c2ccccc2Sc2ccc(NC(=O)Cc3ccc(OC)cc3)cc21,–,2.8%
CCOC(=O)c1ccc(N2C(=O)c3n[nH]c(-c4cccs4)c3C2c2cccc(F)c2)cc1 (stereo not given),–,-12.8%
CC[C@H](CO)Nc1nc(NCc2ccccc2)c2ncn(C(C)C)c2n1,–,-51.5%
Cc1nn(CC(=O)N2CCN(c3ccccc3F)CC2)c(=O)c2cccn12,–,26.1%
Cc1cc(NCc2ccc(Cl)cc2)n2cnnc2n1,–,-27.1%
Cc1ccc(-c2cc(C(=O)N3CCN(c4ccccc4)CC3)c3ccccc3n2)cc1C,–,-2.1%
O=C(Cn1c(=O)c2cccn2c2ccccc21)NCc1ccccc1F,–,18.4%
CCOc1ccc(Nc2nc(-c3cccc(Cl)c3)c3c(n2)-c2ccccc2OC3)cc1,–,-3.01%
CCN(CC)CCOC(=O)c1ccc(NC(=O)c2nn(-c3ccc(C)cc3)c(=O)c3c2c2ccccc2n3C)cc1,1170 nM (active),–
O=S(=O)(c1cccc2cnccc12)N1CCCNCC1,–,-22.7%
Cc1ccc(CN(Cc2ccco2)C(=O)c2cccc(C)c2)cc1,–,8.98%
COc1ccc(C)cc1NC(=O)C(Cc1ccccc1)NS(=O)(=O)c1ccc(Br)s1 (stereo not given),–,6.44%
CCOC(=O)c1c(NC(=O)c2cc(CC)on2)sc(C(C)=O)c1C,–,13.1%
COC(=O)c1cc2sc(C)cc2n1Cc1ccccc1,–,-15.3%
CCCS(=O)(=O)c1c(S(=O)(=O)CCC)c2cc(C(C)(C)C)ccn2c1C(=O)c1ccc(OC)c(OC)c1,–,-3.05%

Structure (SMILES),Potency,"activity change, negative = inhibition"
COc1cccc(-c2nc(SCC(=O)NCC3CCCO3)c(-c3ccc(F)cc3)[nH]2)c1 (stereo not given),–,12.2%
CCCc1oc2ccc(NS(=O)(=O)c3ccc(OC)cc3)cc2c1C(=O)OCC,585 nM (active),–
CCOc1ccccc1NC(=O)Cn1c(=O)n(CCC(=O)NCc2ccc3c(c2)OCO3)c(=O)c2ccccc21,–,3.05%
CC(C)N(C(=O)Cn1cc(S(=O)(=O)Cc2ccc(Cl)cc2)c2ccccc21)C(C)C,–,-3.05%
COc1cc(C2CC(=O)Nc3cc4c(cc32)OCCO4)cc(Br)c1OC (stereo not given),52.1 nM (active),–
COc1ccc(CCCc2nnc(SCC(=O)Nc3ccc(OC)cc3)o2)cc1,–,9.53%
Cc1ccc(-c2nn(C)c(=O)c3ccccc23)cc1S(=O)(=O)NCCCN(C)C,–,5.16%
Cc1c(C(=O)OC2CCC(C)CC2)[nH]c2c1C(=O)CC(c1ccc(F)cc1)C2 (stereo not given),–,-0.763%
CC(C(=O)NCc1cccc(Br)c1)n1ncn2cccc2c1=O (stereo not given),–,4.58%
C=CCc1c(C)nc2nc(SCC(=O)Nc3ccc(C)c(C)c3)nn2c1C,1170 nM (active),–
CCS(=O)(=O)c1ncc(Cl)c(C(=O)N2CCN(c3ccc(OC)cc3)CC2)n1,10400 nM (active),–
COc1cccc(C2CC(=O)Nc3cc4c(cc32)OCCO4)c1OC (stereo not given),–,10.7%
COc1ccc(CNC(=O)C2CCN(c3nc4ccc(C)cc4[nH]3)CC2)cc1,–,29.6%
COc1ccc(C)cc1NC(=O)CSc1ccc(-c2ccccn2)nn1,–,4.03%
CN1CCN(C2(CNC(=O)c3ccc(C(C)(C)C)cc3)CCCCC2)CC1,–,10.1%
O=C(Nc1cccc(NC(=O)c2ccccc2Cl)c1)c1cccc(Br)c1,–,9.16%
CCOc1ccc(CCNCc2c(C(=O)O)n(Cc3ccc(C)cc3)c3cc(OC)ccc23)cc1,–,-1.53%
NC(N)=NC(=O)c1nc(Cl)c(N)nc1N,–,-21.2%
COc1ccc(OC)c(NC(=O)c2nc(S(=O)(=O)Cc3ccc(F)cc3)ncc2Cl)c1,3290 nM (active),–
CC(C)CS(=O)(=O)c1oc(-c2ccc(F)cc2)nc1S(=O)(=O)c1ccccc1,585 nM (active),–

# Reference: PubChem BioAssay AID651789 (National Center for Advancing Translational Sciences (NCATS), 2012)
